Screens as filed in PubChem.
USP28 block – inhibitors of human USP28 deubiquitinase | Ubiquitin carboxyl-terminal hydrolase 28 (Homo sapiens), Q96RU2 | purified USP28, Ub-rhodamine cleavage fluorescence, 30 min | inhibition, % at 25 µM | 47,000 tested, 3% active | AID 1645857, 2021
USP17 block – inhibitors of human USP17 deubiquitinase. Ubiquitin carboxyl-terminal hydrolase 17-like protein 5 (Homo sapiens), A8MUK1. purified USP17, Ub-rhodamine cleavage fluorescence, 3 h. inhibition, % at 50 µM. 47,000 tested, 6.5% active. AID 1645855, 2021
USP30 inh – inhibitors of human USP30 deubiquitinase; Ubiquitin carboxyl-terminal hydrolase 30 (Homo sapiens), Q70CQ3; purified USP30, Ub-rhodamine cleavage fluorescence; inhibition, % at 25 µM; 47,000 tested, 5.3% active; AID 1645860, 2021
Target sequence (Q70CQ3 whole entry, looked up): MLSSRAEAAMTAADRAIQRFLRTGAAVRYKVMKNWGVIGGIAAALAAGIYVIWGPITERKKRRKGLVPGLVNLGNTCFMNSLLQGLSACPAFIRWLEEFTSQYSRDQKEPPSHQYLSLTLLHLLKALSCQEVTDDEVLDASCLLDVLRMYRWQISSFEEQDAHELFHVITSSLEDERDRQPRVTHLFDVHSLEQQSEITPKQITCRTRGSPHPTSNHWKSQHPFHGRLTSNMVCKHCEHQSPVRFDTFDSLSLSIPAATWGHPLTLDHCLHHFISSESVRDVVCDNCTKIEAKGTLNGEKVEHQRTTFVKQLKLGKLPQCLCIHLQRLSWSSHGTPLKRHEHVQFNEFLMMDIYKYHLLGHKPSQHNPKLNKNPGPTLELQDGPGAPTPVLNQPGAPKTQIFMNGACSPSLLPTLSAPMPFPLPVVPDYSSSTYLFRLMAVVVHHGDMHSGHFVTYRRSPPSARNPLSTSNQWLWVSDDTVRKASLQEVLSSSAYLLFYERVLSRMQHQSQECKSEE
* = called active by the depositor; nt = no result shown. In the library only some 11% were active in any assay of this set; here they are far more common. Cut-off read from the data, not from the text of the source: active = inhibition above about 30%; inactive = the rest.

SMILES | USP28 block | USP17 block | USP30 inh
Fc1ccc(Cc2nc(-c3ccn4cnnc4c3)no2)cc1 | 36* | -3 | -56
CCNC(=O)c1cccc(NC(=O)c2cc(Cl)c3c(c2)OCO3)c1 | 31* | 0 | -7
COc1ccc(-c2nnc(N3CCC(C(=O)NC4CCCC4)CC3)o2)cc1 | 21 | 75* | 80*
COc1ccc2[nH]c3c(=O)n(Cc4ccncc4)cnc3c2c1 | -1 | 6 | -1
CCOC(=O)N1CCN(C(=O)c2ccc(NCc3ccc(F)cc3)c(S(=O)(=O)Nc3cccc(C(F)(F)F)c3)c2)CC1 | 26 | 13 | 24
O=S(=O)(O)c1cc2cc3ccccc3cc2[nH]1 | 0 | 61* | -41
O=S(=O)(Nc1cccnc1-n1nc(C(F)(F)F)cc1C(F)(F)F)c1cccs1 | -1 | 6 | 0
COCCn1c(C(=O)Nc2ccc(C(C)=O)cc2)cc2c(=O)n(C)c(=O)n(C)c21 | 0 | 0 | -9
CCc1ccc2nc(N(CCCn3ccnc3)C(=O)c3cccs3)sc2c1 | -1 | nt | 46*
Cc1cc(NC(=O)Cn2c(=O)n(CCCCCC(=O)NCc3ccc4c(c3)OCO4)c(=O)c3sccc32)n[nH]1 | -4 | 26 | 21
Cc1ccc(-n2ncc3c2ncn2c(C)nnc32)cc1C | 3 | 19 | 45*
C#CCOc1ccc(/C=C(\Sc2n[nH]c(C)n2)C(=O)O)cc1 | 1 | 8 | -33
O=C(NCc1ccc(Cl)cc1)Nc1cccc2ccccc12 | 8 | 68* | 35*
Cc1cc(O)c2c3c(c(O)cc2c1)C(=O)c1c(O)cccc1C3=O | 73* | 63* | -17
Cn1nc(C(=O)N2CCc3[nH]nc(-c4ccccc4)c3C2)c2ccccc21 | -15 | -7 | 0
COc1ccc(Nc2nnc(Cc3ccc(Cl)cc3)c(=O)[nH]2)cc1 | -8 | -3 | 4
CCCCc1ccc(NC(=O)Nc2ccccc2C(=O)NCC2CC2)cc1 | 14 | 31* | 27
Cc1nn(C)c2c1[C@@H](c1ccc3c(c1)OCCO3)[C@H](NC(=O)c1ccc(Cl)cc1)C(=O)N2 | 18 | 0 | 7
CCc1nc(SCC(=O)c2ccc(Cl)cc2)c2oc3ccccc3c2n1 | -16 | -14 | -35
CCCCCCCCCCCC(O)CC(=O)N[C@@H](CC(C)C)C(=O)N[C@H](CCC(=O)O)C(=O)N[C@H]1C(=O)N[C@H]([C@@H](C)CC)C(=O)NC(CC(C)C)C(=O)N[C@H](CO)C(=O)N[C@@H](CC(C)C)C(=O)N[C@@H](CC(C)C)C(=O)N[C@H](CO)C(=O)N[C@@H](C(C)C)C(=O)O[C@@H]1C (some centres undefined) | 43* | 51* | -15
O=C(c1nnn(-c2ccc(Br)cc2)n1)N1CCCCC1 | 3 | -10 | -6
O=C(c1ccc2c(c1)OCO2)N1CCN(c2ccccn2)CC1 | 12 | 5 | 24
Cc1sc(NC(=O)c2cnc3ccccc3n2)nc1-c1ccc(F)c(F)c1 | -7 | 1 | -4
O=C(O)c1ccccc1CN1C(=O)C2CCCN2C(=O)c2ccccc21 (centres undefined) | 9 | 11 | 27
COc1ccc(NCc2cc3ccc(OC)cc3n(CC(=O)Nc3ccccc3)c2=O)cc1 | 15 | 16 | 16
SMILES | USP28 block | USP17 block | USP30 inh
COCC(=O)N1C2CCC3(CC2)OC(=O)N(Cc2ccccc2)CC13 (centres undefined) | -3 | 0 | 0
CCN(C(=O)c1cc2c(Cl)nc3ccccc3c2s1)c1ccccc1F | 19 | 15 | 71*
O=C(Cc1nc(-c2cccnc2)n[nH]1)Nc1ccc(F)c(F)c1 | 0 | -10 | -20
Cn1cc(-c2cnc(-c3cccnc3)nc2)cc1C(=O)NCCc1ccccc1 | 4 | -13 | 8
CC(C)CN1CCC2(CC1)NC(=O)N(C1CCCN(S(=O)(=O)c3ccccc3)C1)C2=O (centres undefined) | 4 | 9 | 10
Cc1nc2c(-c3ccc(F)cc3)c(C)nn2c(C)c1CCC(=O)O | 12 | 7 | 27
O=C(O)C1O[C@H](O)C(O)C(O)[C@@H]1O (some centres undefined) | 3 | 9 | 4
CC1(C(=O)NC2CCCC2)Cn2c(ccc2-c2ccco2)C(=O)N1Cc1cccnc1 (centres undefined) | nt | -19 | nt
COCc1cccc(C(=O)Nc2ccc3c(c2)NC(=O)C(C)O3)c1 (centres undefined) | 1 | 2 | 14
COc1ccc(NC(=O)c2cc(-c3cccnc3)n[nH]2)cc1Cl | 91* | 44* | 94*
CSc1ccc(-c2nc3cnccn3c2Nc2cccc(C(N)=O)c2)cc1 | -39 | -21 | -134
COc1ccc(C(=O)O)cc1S(=O)(=O)N1CCCc2ccccc21 | 11 | 42* | 5
COC(=O)c1ccc(Cn2nnc3c(=O)[nH]c(C4CCCN(S(=O)(=O)c5ccc(C)cc5)C4)nc32)cc1 (centres undefined) | 32* | 27 | 36*
CC(C)Cc1cc(-c2nnc3sc(-c4ccco4)nn23)n[nH]1 | 39* | 73* | -3
COc1ccc2[nH]c(=O)c(CN(CCc3ccc(OC)c(OC)c3)C(=O)Nc3ccc(F)cc3)cc2c1 | 10 | 8 | 7
Cc1cnnn1-c1ccc(C(=O)Nc2ccccc2Cl)cc1 | nt | 1 | nt
COc1ccc(CCn2c(-c3ccccc3)nc3c(c(=O)c4ccccc4n3C)c2=O)cc1 | -16 | -61 | -50
COc1ccc(-n2c(=O)c(CCC(=O)O)nc3ccccc32)cc1 | -7 | 50* | -45
Cc1ccc(Cn2nc(C)cc2C(=O)Nc2cccc(C(F)(F)F)c2)cc1 | 11 | 24 | 27
Cc1n[nH]c(C)c1CCc1nc2c3ccccc3nc(SCC(=O)c3ccc(F)cc3)n2n1 | 8 | 53* | 71*
Cc1ccc(C2CC(c3ccccc3)N(C(=O)C(C)C)c3ncnn32)cc1 (centres undefined) | 13 | 13 | 40*
COc1ccccc1NC(=O)NCc1nc(-c2ccc(C(F)(F)F)cc2)no1 | 9 | 24 | 46*
Cc1ccc(-c2nc3nc(C)c(Cc4ccccc4)c(=O)n3[nH]2)cc1 | 5 | 28 | 15
Cc1[nH]ncc1C(=O)N1CCCC(c2cccc(-n3ccnc3)n2)C1 (centres undefined) | 0 | -1 | 5
Cc1c(S(=O)(=O)N2CCCC2)cc(C(=O)Nc2ccccc2)n1C | 24 | 46* | 9
SMILES | USP28 block | USP17 block | USP30 inh
COc1ccc(C(=O)N2CCN(Cc3noc(-c4ccccc4)n3)CC2)cc1 | 12 | 10 | -1
Cn1c(=O)c2c(nc(CN3CCOCC3)n2CCc2ccccc2)n(C)c1=O | 1 | 3 | 32*
Cc1ccc(NC2c3ccccc3C(=O)N2c2ccccn2)cc1 (centres undefined) | 16 | -4 | -10
O=C1N(CC2CC2)CCN1c1ccc2c(c1)CCC2 | 34* | 11 | 20
O=C(CC1C(=O)Nc2nc(-c3ccccc3)nn21)Nc1ccc(Cl)c(C(F)(F)F)c1 (centres undefined) | -3 | -4 | -8
COc1ccccc1Nc1ncc(C(=O)NCCc2ccc(Cl)cc2)c2ccccc12 | 7 | 81* | 12
CC(C)c1ccc(NC(=O)Cn2c(CNC(=O)c3ccccc3)nc3ccccc32)cc1 | -5 | -28 | -19
O=C(Cn1cc(S(=O)(=O)Cc2ccccc2)c2ccccc21)NC1CCCCC1 | -10 | 17 | -179
COC(=O)C(NC(=O)c1cccc(NC=O)c1O)C(C)O (centres undefined) | -15 | -28 | -6
COc1ccc(N(Cc2nc3ccccc3s2)S(=O)(=O)c2ccc3c(c2)OCCO3)cc1 | -16 | -40 | -84
O=C1NCC2(C/C=C/CCOc3ccccc31)CCN(C(=O)c1cnccn1)CC2 | 16 | 8 | 29
O=C(Nc1ccc(S(=O)(=O)N2CCCC2)cc1)c1ccc(N2CCCC2=O)cc1 | 28 | -5 | 16
